# Source: PubChem (several laboratories)
# Compounds with a hit are over-represented: about 3.2% of the library has one in this group of screens.
# PHOSPHO1 block: blocks human PHOSPHO1 phosphatase activity; Q8TCT1; recombinant PHOSPHO1, absorbance phosphatase assay; inhibition, % at 13.3 µM; 1.1% of 290,000 active; AID 1565; in the data active = inhibition above about 60%
# Target sequence (Q8TCT1 whole entry, looked up): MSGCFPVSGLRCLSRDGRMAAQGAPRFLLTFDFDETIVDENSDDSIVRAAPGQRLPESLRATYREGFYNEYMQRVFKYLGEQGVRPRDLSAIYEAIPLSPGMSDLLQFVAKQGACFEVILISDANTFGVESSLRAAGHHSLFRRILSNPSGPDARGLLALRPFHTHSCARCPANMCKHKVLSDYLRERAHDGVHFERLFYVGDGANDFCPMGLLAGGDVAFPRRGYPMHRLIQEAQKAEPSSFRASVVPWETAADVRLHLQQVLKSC
# CHT allo act: allosterically activates the human high affinity choline transporter; Q9GZV3; CHT-expressing cells, membrane potential dye, choline EC20; stronger effect = higher value; LV-AA mutant CHT in HEK293 cells; 0.49% of 310,000 active; B-score at 10 µM; AID 488977;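 active = initial fluorescence not abnormally high and integrated response B-score, plate-corrected, over 3 SD above library mean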
# TMEM16A act: activators or potentiators of mouse TMEM16A chloride channel | AID 623877 | 0.3% of 340,000 active | HEK293 TMEM16A/YFP-H148Q/I152L, iodide quench fluorescence; stronger effect = lower value | B-score at 10 µM;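 active = fluorescence-ratio B-score plate-corrected deviation score at least 3 library SD below zero, with starting fluorescence score within 5 deviations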;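 also: channel opened by trigger with iodide after compound preincubation; score built on the fluorescence ratio of max minus min over baseline; more negative score means more quench and so TMEM16A activation or potentiation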
# HDAC3 inhib: blocks human histone deacetylase 3. O15379. recombinant HDAC3, fluorogenic peptide/trypsin coupled, fluorescence. inhibition, % at 8.3 µM. 0.15% of 320,000 active; in the data active = inhibition above about 26%, passing the limit was not always enough
# TMEM16A inh: inhibitors of mouse TMEM16A calcium-activated chloride channel; Q8BHY3; HEK293 TMEM16A/YFP iodide influx fluorescence, ionomycin; normalized B-score (activity score, 25-100; higher = stronger inhibition) at 10 µM; 1.2% of 310,000 active;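 active = ratio plate-corrected score three or more library SD toward inhibition, starting fluorescence score within five deviations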;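 also: score derived from kinetic fluorescence span divided by baseline fluorescence per well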
# CHT block: inhibits the human high affinity choline transporter; 0.86% of 310,000 active; B-score at 10 µM; CHT-expressing cells, membrane potential dye, choline response; stronger effect = lower value;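 active = B-score over 3 SD under the library average, and starting fluorescence ratio not unusually high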;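 also: choline stimulus applied at its EC90 after an EC20 pre-addition; B-score computed on integrated fluorescence ratio after choline addition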
# CHT inh conf: confirmation of human choline transporter CHT inhibitors; shares compounds with CHT block; CHT-expressing cells, choline membrane potential dye; LV-to-AA substituted CHT, HEK293 cells; CHT activity remaining % of control (stronger effect = lower value), % at 10 µM; 70% of 2,400 active; AID 493221;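 active = choline transporter activity left, mean of duplicates at 10 µM, below buffer-only control mean minus 3 SD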;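 also: depolarization triggered by choline at its EC90 following an EC20 pre-addition; 0% = hemicholinium-3 full block and 100% = buffer-only control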
# HEK293 CHT ctr: counter-screen for CHT inhibitors: effect in parental HEK293 cells. shares compounds with CHT block. membrane potential dye, choline response; active = decrease or increase beyond buffer ±3SD. membrane potential ratio readout (active if shifted either direction beyond buffer ±3SD; no single direction) at 10 µM. 4% of 2,400 active. AID 493222;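 also: parental cells lack the transporter so any hit is non-specific; ratio is peak minus trough fluorescence over baseline after EC90 choline challenge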
# Starred values were filed as active, the others as inactive; i = inactive; · = not tested or not shown.
SMILES,PHOSPHO1 block,CHT allo act,TMEM16A act,HDAC3 inhib,TMEM16A inh,CHT block,CHT inh conf,HEK293 CHT ctr
O=C(CN1C(=O)NC2(CCc3ccccc32)C1=O)NCc1ccc(Cl)cc1 (centres undefined),·,·,i,-3.5,·,·,·,·
O=C(NNC(=S)NC(=O)c1sc2ccccc2c1Cl)c1ccc(Cl)cc1,-11.2,i,-9.3*,-2.7,100*,-7.33*,32.5%*,i
CCOc1cc(/C=N/NC(=O)c2ccc(CN3CCOCC3)cc2)ccc1OC,-15.8,i,i,9.6,i,-9*,i,i
CN1CCN(C(=O)/C=C\C(=O)O)CC1,8.2,i,i,-3.2,i,i,·,·
COc1ccccc1NS(=O)(=O)c1ccc(O)c(C(=O)OCC(=O)c2ccc(Cl)cc2Cl)c1,13.3,i,i,2.1,i,-5.33*,62.2%*,i
CCN1C(=O)C(CC(=O)Nc2ccc(OC)cc2)N(CCN2CCOCC2)C1=S (centres undefined),2.8,i,i,1.2,i,i,·,·
O=[N+]([O-])c1cc(NS(=O)(=O)c2ccc(Cl)nc2)ccc1Cl,·,i,i,0.5,i,-6.17*,42.3%*,i
CC(C)NC(=O)C12CC3CC(C1)CC(C(=O)NC(C)C)(C3)C2,6.2,i,i,-0.5,i,i,·,·
CCOC(=O)c1c(C)[n+]([O-])c2ccc3c(non3O)c12,16.5,i,i,4.5,i,i,·,·
CCSc1nnc(COc2ccccc2)n1CC,19.9,i,i,-11.0,i,i,·,·
c1ccc(CN2CCC(Nc3nc(-c4ccccc4)nc4ccccc34)CC2)cc1,-38.4,i,i,13.2,i,-6.26*,i,i
COCCNC(=S)Nc1ccc2nsnc2c1,-6.2,i,i,-7.4,i,i,·,·
O=C(OCCCOc1ccc(F)cc1)c1ccc(O)cc1O,13.7,i,i,-2.2,i,-6*,48.8%*,i
CSC1=C(C#N)C(c2ccncc2)C(C(=O)Nc2ccccc2)=C(C)N1 (centres undefined),61.5*,i,i,-0.4,i,-5.03*,50.5%*,i
O=c1[nH]c(C(Cl)Cl)nc2sc3c(c12)CCN(Cc1ccccc1)C3,-17.0,i,i,0.9,i,i,·,·
COc1ccccc1NC(=O)CNS(=O)(=O)c1ccccc1,7.1,i,i,1.1,i,-5.72*,i,i
CCCCCn1c(N)c(-c2nc3ccccc3s2)c2c([N+](=O)[O-])nn(C)c(=O)c21,-2.7,i,i,4.0,i,-6.33*,i,i
COc1ccc(OC)c(Nc2nc(-c3sc(NC(=O)c4ccccc4)nc3C)cs2)c1,33.8,i,·,3.9,i,i,·,·
S=C(NCCc1ccccc1)N1CCCC1,·,i,i,-3.7,i,i,·,·
C(=NN1CCCCCC1)c1ccc2ccccc2n1,·,·,i,·,·,·,·,·
COc1ccc(CCNC(=O)COC(=O)C2CC2)cc1,5.6,i,i,2.5,i,i,·,·
CCC1(c2ccccc2)NC(=S)N(c2ccc(C)c(C)c2)N1 (centres undefined),21.3,i,i,18.9,i,i,·,·
Cc1ccc(S(=O)(=O)N2CCCCC2C(=O)N2CCN(Cc3ccccc3)CC2)cc1 (centres undefined),38.7,i,i,5.8,i,-7.86*,36.7%*,-8.61*
O=C1OCCC1Sc1nc(-c2ccccc2)cs1 (centres undefined),-3.4,i,i,-0.5,i,-9.08*,38.5%*,i
